Here are results for 60 compounds from PubChem BioAssay.

Values without a mark were called inactive. How the calls were made is not given here.

For this assay, the system named is Aerobactin synthetase IucA (Klebsiella pneumoniae hvKP1). Kind of assay: IucA enzyme inhibition, primary screen, biochemical, Spectrum library (AID 1346200).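 Further: 100% = wells without compound and 0% = wells lacking enzyme.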 The note with it: malachite green pyrophosphate, A620, at 8 µM, hits give low values.

In the case of `CCCCCCCCCCCC1=C(O)C(=O)C=C(O)C1=O`, the activity remaining is 102%.
On to `CC(C)c1c(O)ccc2c1CCC1[C@@](C)(C=O)CCC[C@]21C` (stereo not given in full), for which the activity remaining was 99.8%.
`CC(C)=CCC[C@](C)(O)C1CC=C(C)CC1` (stereo not given in full): the activity remaining is 118%.
In the case of `C=C1CCC2C(CC2(C)C)C(=O)CCC1O` (stereo not given), the activity remaining was 116%.
The same measure for `COc1c2ccoc2c(OC)c2oc(=O)ccc12`: 121%; for `O=C(O)C1=C(CSc2nnnn2CS(=O)(=O)O)CS[C@@H]2C(NC(=O)[C@H](O)c3ccccc3)C(=O)N12` (stereo not given in full): 116%.
The same measure for `CCC(/C=C/[C@@H](C)[C@H]1CCC2C3CC=C4C[C@@H](O)CC[C@]4(C)C3CC[C@@]21C)C(C)C` (stereo not given in full): 101%; for `O=C(O[C@@H]1Cc2c(O)cc(O)cc2O[C@@H]1c1cc(O)c(O)c(O)c1-c1c([C@H]2Oc3cc(O)cc(O)c3C[C@H]2OC(=O)c2cc(O)c(O)c(O)c2)cc(O)c(O)c1O)c1cc(O)c(O)c(O)c1`: 111%.
`CCC[C@@H]1C[C@@H](C(=O)N[C@@H](C2O[C@H](SC)[C@H](O)[C@@H](O)[C@H]2O)[C@H](C)Cl)N(C)C1` (stereo not given in full): the activity remaining was 77.4%.
The same measure for `CC(C)(C)CC(C)(C)c1ccc(O)c(Cc2ccc(Cl)cc2Cl)c1`: 110%; for `Cc1[nH]ccc2c1[nH]c1cc(=O)ccc12`: 118%; for `C[C@@H]1CC2C3CCC4=CC(=O)C=C[C@]4(C)[C@@]3(F)[C@@H](O)C[C@]2(C)[C@@]1(O)C(=O)COP(=O)(O)O` (stereo not given in full): 114%.
The same measure for `COc1ccc(C(=O)c2ccccc2)c(O)c1`: 116%; for `Cn1c([N+](=O)[O-])cnc1COC(N)=O`: 104%; for `CN(C)CCOC(c1ccc(Cl)cc1)c1ccccn1` (stereo not given): 115%.
The same measure for `O=C(OC[C@H]1O[C@H](OC(=O)c2cc(O)c(O)c(OC(=O)c3cc(O)c(O)c(O)c3)c2)[C@H](OC(=O)c2cc(O)c(O)c(OC(=O)c3cc(O)c(O)c(O)c3)c2)[C@@H](OC(=O)c2cc(O)c(O)c(OC(=O)c3cc(O)c(O)c(O)c3)c2)[C@@H]1OC(=O)c1cc(O)c(O)c(OC(=O)c2cc(O)c(O)c(O)c2)c1)c1cc(O)c(O)c(OC(=O)c2cc(O)c(O)c(O)c2)c1`: 100%; for `CN(C)CCOc1ccc(/C(=C(/CCCl)c2ccccc2)c2ccccc2)cc1`: 112%; for `Nc1ccc(C(=O)O)c(O)c1`: 108%.
Take `Oc1cccc(O)c1`: the activity remaining was 116%.
In the case of `CCOc1nc2cccc(C(=O)OC(C)OC(=O)OC3CCCCC3)c2n1Cc1ccc(-c2ccccc2-c2nn[nH]n2)cc1` (stereo not given), the activity remaining is 104%.
For `C=C(C)C1(O)OC(=O)C=C1OC` (stereo not given), the activity remaining was 124%.
For `C[C@]12CCC(=O)C=C1CCC1C2[C@@H](O)C[C@@]2(C)C1CC[C@]2(O)C(=O)CO` (stereo not given in full), the activity remaining was 113%.
In the case of `CC(C)(O)[C@@H]1CC[C@](C)([C@H]2[C@@H](O)C[C@@]3(C)C4C[C@H](O[C@@H]5O[C@H](CO)[C@@H](O)[C@H](O)[C@H]5O)C5C(C)(C)[C@@H](O[C@@H]6OC[C@@H](O)[C@H](O)[C@H]6O)CC[C@@]56C[C@@]46CC[C@]23C)O1` (stereo not given in full), the activity remaining was 93%.
Consider `C=C(C)[C@H]1CC=C(C(=O)O)CC1`, for which the activity remaining is 120%.
As to `CC(NCCc1ccc(O)cc1)C(O)c1ccc(O)cc1` (stereo not given), the activity remaining was 115%.
Regarding `CC(=O)S[C@@H]1CC2=CC(=O)CC[C@]2(C)[C@H]2CC[C@@]3(C)[C@@H](CC[C@@]34CCC(=O)O4)C12` (stereo not given in full), the activity remaining was 106%.
The same measure for `Cc1cccc(CN2CCN(C(c3ccccc3)c3ccc(Cl)cc3)CC2)c1` (stereo not given): 95.5%.
The same measure for `NC(=O)N1c2ccccc2CC(=O)c2ccccc21`: 123%; for `c1ccc(-c2ccc(C(c3ccccc3)n3ccnc3)cc2)cc1` (stereo not given): 111%.
Take `CC1CCc2cc(F)cc3c(=O)c(C(=O)O)cn1c23` (stereo not given): the activity remaining is 119%.
The same measure for `CC(C)=CCc1c2c(c(O)c3c(=O)c(O)c(-c4ccccc4)oc13)C=CC(C)(C)O2`: 110%; for `CC(C)[C@@H]1CC[C@@H](C)C[C@H]1OC(=O)c1ccccc1`: 120%.
For the compound `CCN(CC)CCOC(=O)C(c1ccccc1)C1CCCCC1` (stereo not given), the activity remaining was 111%.
Turning to `CC(C)Cc1ccc(C(C)C(=O)O)cc1` (stereo not given), the activity remaining is 90.9%.
The same measure for `CC(=O)Oc1cc(C)c2c(c1C(OC(C)=O)OC(C)=O)Oc1c(c(C)c(OC(C)=O)c3c1C(OC(C)=O)OC3=O)OC2=O` (stereo not given): 96.1%; for `CC(=O)O[C@H]1CC[C@@]2(C)C(C[C@@H](OC(C)=O)[C@@]3(C)C4=CC(=O)O[C@@H](c5ccoc5)[C@]4(C)CCC23)C1(C)C` (stereo not given in full): 89.5%; for `CCN(CC)Cc1ccc(Nc2ccnc3cc(Cl)ccc23)cc1O`: 102%.
On to `COc1c2ccoc2cc2oc(C)cc(=O)c12`, for which the activity remaining was 108%.
Take `COc1ccc2cc(CCC(C)=O)ccc2c1`: the activity remaining is 99.8%.
As for `COc1c2occc2cc2ccc(=O)oc12`, the activity remaining is 124%.
The same measure for `Cc1cc(O)c(C=O)c2c1C(=O)Oc1c(C)c(O)c3c(c1O2)C(O)OC3=O` (stereo not given): 113%; for `CS(=O)(=O)c1ccc([C@@H](O)[C@@H](CO)NC(=O)C(Cl)Cl)cc1`: 124%; for `Cc1cc(O)c(C)c(O)c1C(=O)O`: 121%.
As for `NC[C@H]1O[C@H](O[C@H]2C(O[C@@H]3O[C@H](CO)[C@@H](O)[C@H]3O)[C@@H](O)[C@H](N)C[C@@H]2N)[C@H](N)[C@@H](O)[C@@H]1O` (stereo not given in full), the activity remaining is 123%.
Turning to `O=C(/C=C/c1ccccc1)c1ccc(O[C@@H]2O[C@H](CO)[C@@H](O)[C@H](O)[C@H]2O)cc1O`, the activity remaining is 116%.
For the compound `OCc1ccccc1O[C@@H]1O[C@H](CO)[C@@H](O)[C@H](O)[C@H]1O`, the activity remaining was 101%.
Consider `CC(C)=CC1C(C(=O)O)C1(C)C` (stereo not given), for which the activity remaining was 121%.
The same measure for `COc1cc(NS(C)(=O)=O)ccc1Cc1c2ccccc2nc2ccccc12`: 104%; for `CC(=O)Oc1cc(OC(C)=O)c2c(c1)O[C@H](c1ccc(OC(C)=O)c(OC(C)=O)c1)[C@@H](OC(C)=O)C2`: 98%.
Take `COc1cc(NS(=O)(=O)c2ccc(N)cc2)ncn1`: the activity remaining was 92.3%.
The same measure for `CC(=O)C1CCC2C3CC(=O)C4=CC(=O)CCC4(C)C3CCC12C` (stereo not given): 98.9%; for `NCC[C@@H](O)C(=O)N[C@@H]1C[C@H](N)[C@@H](O[C@H]2O[C@H](CN)[C@@H](O)[C@H](O)[C@H]2O)[C@H](O)[C@H]1O[C@H]1O[C@H](CO)[C@@H](O)[C@H](N)C1O` (stereo not given in full): 113%; for `N=c1ccn2c(n1)O[C@@H]1[C@@H](O)[C@H](CO)O[C@@H]12`: 97.5%.
Turning to `Oc1c(Br)cc(Br)c2cccnc12`, the activity remaining is 113%.
As to `Nc1nc(=S)c2[nH]cnc2[nH]1`, the activity remaining is 121%.
The same measure for `COc1ccc([C@H]2COc3c(ccc(O)c3OC)C2)c(OC)c1O`: 89.5%.
For `C=CCc1ccc(O)c(OC)c1`, the activity remaining was 115%.
Consider `COC(=O)C[C@H]1C(C)(C)C(=O)[C@@H]2CC3=C(CC[C@]4(C)C3=CC(=O)O[C@H]4c3ccoc3)C1(C)C2=O`, for which the activity remaining is 121%.
The same measure for `CCOC(=O)[C@H](CCc1ccccc1)N[C@H](C)C(=O)N1C2CCCCC2C[C@H]1C(=O)O` (stereo not given in full): 119%.
Regarding `NC(=O)NC(=O)Cc1ccccc1`, the activity remaining is 93%.
